Measurements: paper PMC5540273 (PLoS ONE, 2017)

Key:
Settings in all cases: concentration: 1 μM, replicates: in singlicate; n = 1
LKB1 = system: T1, LKB1
T1 construct: gene STK11

LOK = system: T2, LOK
T2 construct: gene STK10

LRRK2 = system: LRRK2
LTK = system: LTK
LYN = system: LYN
LZK = system: T3, LZK
T3 construct: gene MAP3K13

MAK = system: MAK
MAP3K15 = system: MAP3K15
MAP3K1 = system: MAP3K1
MAP3K2 = system: MAP3K2
MAP3K3 = system: MAP3K3
MAP3K4 = system: MAP3K4
MAP4K2 = system: MAP4K2
MAP4K3 = system: MAP4K3
MAP4K4 = system: MAP4K4
MAP4K5 = system: MAP4K5
MAPKAPK2 = system: MAPKAPK2
MAPKAPK5 = system: MAPKAPK5
MARK1 = system: MARK1
MARK2 = system: MARK2
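Further: KINOMEscan kinase panel screen.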

Row | Structure (SMILES) | %Inh (LKB1) | %Inh (LOK) | %Inh (LRRK2) | %Inh (LTK) | %Inh (LYN) | %Inh (LZK) | %Inh (MAK) | %Inh (MAP3K15) | %Inh (MAP3K1) | %Inh (MAP3K2) | %Inh (MAP3K3) | %Inh (MAP3K4) | %Inh (MAP4K2) | %Inh (MAP4K3) | %Inh (MAP4K4) | %Inh (MAP4K5) | %Inh (MAPKAPK2) | %Inh (MAPKAPK5) | %Inh (MARK1) | %Inh (MARK2)
1 | Cl.c1ccc(Cn2ccc3cc(Nc4ncnc5ccccc45)ccc32)cc1 [GW275568] | 0% | 32% | 0% | 6% | 0% | 35% | 25% | 0% | 0% | 0% | 0% | 5% | 0% | 1% | 4% | 3% | 7% | 0% | 17% | 28%
2 | O=C(NCCCN1CCCC1=O)c1cnc(NCc2cc(Cl)ccc2Cl)nc1NC1CCNCC1 | 0% | 4% | 0% | 0% | 1% | 0% | 84% | 0% | 0% | 79% | 57% | 12% | 0% | 16% | 0% | 19% | 0% | 0% | 0% | 0%
3 | Nc1nc(-c2ccccn2)c(-c2ccnc3ccccc23)s1 [GW548057] | 8% | 0% | 0% | 0% | 0% | 51% | 12% | 11% | 10% | 0% | 0% | 4% | 0% | 0% | 4% | 0% | 0% | 0% | 0% | 0%
4 | CNc1nccc(-c2c(-c3ccc(F)cc3)ncn2CCCN2CCOCC2)n1 [SB-222516] | 0% | 0% | 0% | 0% | 0% | 0% | 0% | 0% | 21% | 5% | 0% | 17% | 0% | 0% | 0% | 8% | 0% | 0% | 0% | 9%
5 | COc1cc2c(Nc3cccc(NC(=O)c4ccccc4)c3)ncnc2cc1OCCCN1CCOCC1 [GSK223810] | 0% | 10% | 0% | 0% | 90.3% | 0% | 0% | 0% | 0% | 6% | 0% | 18% | 0% | 9% | 0% | 43% | 5% | 0% | 11% | 0%
6 | CS(=O)(=O)CCNCc1ccc(-c2ccc3ncnc(Nc4ccc(OCc5ccccc5)c(Cl)c4)c3c2)o1.Cl [GW574783] | 0% | 58% | 22% | 25% | 0% | 26% | 12% | 5% | 15% | 0% | 0% | 0% | 0% | 1% | 0% | 5% | 16% | 0% | 0% | 0%
7 | CCc1nc(-c2cccc(C)c2)c(-c2ccnc(NC(=O)c3ccccc3)c2)s1 | 0% | 11% | 3% | 10% | 8% | 42% | 16% | 2% | 2% | 0% | 22% | 0% | 0% | 0% | – | 0% | 0% | 0% | – | 0%
8 | COc1ccc(NC(=O)Nc2ccc(C)c(-c3ccc(C(=O)Nc4ccncc4)cc3)c2)cc1 [GSK1398475] | 0% | 0% | 0% | 7% | 34% | 0% | 10% | 0% | 0% | 0% | 0% | 0% | 0% | 0% | 0% | 0% | 6% | 0% | 0% | 0%
